Test results published in the supplement of paper PMC13380429.

Tested on: Vero E6 infected with SARS-CoV-2
Assay: inhibition of SARS-CoV-2 cytopathic effect; higher = more antiviral protection, active = above 15
Conditions: 48 h

Measured: inhibition of SARS-CoV-2 cytopathic effect

N#Cc1ccc(Cn2cncc2CN2CCN(c3cccc(Cl)c3)C(=O)C2)cc1
inactive: 1 nM 3.21% | 8.33 nM 3.01% | 100 nM 0.11% | 833.33 nM -2.48% | 10000 nM -1.12%

CCOC(=O)C1=C(C)NC(=S)NC1c1cccc(O)c1 (stereo not given) [monastrol]
inactive: 1 nM 0.53% | 8.33 nM -0.07% | 100 nM 1.51% | 833.33 nM 0.94% | 10000 nM -1.39%

Clc1cccc(Cl)c1CSc1nnc(-c2cnccn2)s1 [yoda-1]
inactive: 1 nM 1.9% | 8.33 nM 3.59% | 100 nM -0.57% | 833.33 nM 2.67% | 10000 nM 9.5%

CCCCCCCCCCCCCCCCCCOP(=O)([O-])OC1CC[N+](C)(C)CC1 [perifosine]
inactive: 1 nM 0.3% | 8.33 nM -1.34% | 100 nM -0.76% | 833.33 nM -1.89% | 10000 nM -0.93%

c1ccc2c(c1)CCCc1cc(NCCN3CCOCC3)nnc1-2
inactive: 1 nM 0.07% | 8.33 nM 1.77% | 100 nM 1.8% | 833.33 nM 1.51% | 10000 nM 0.84%

Cc1cc2c(OCC(CNC(C)(C)C)OC(=O)c3ccccc3)cccc2[nH]1 (stereo not given) [bopindolol]
inactive: 1 nM -0.9% | 8.33 nM -1.91% | 100 nM -0.64% | 833.33 nM 0.54% | 10000 nM 0.29%

COc1ccc(N(C(=O)Oc2c(C)cccc2C)c2ccnc(Nc3ccc(N4CCN(C)CC4)cc3)n2)c(OC)c1
inactive: 1 nM 0.25% | 8.33 nM 1.54% | 100 nM 0.43% | 833.33 nM 0.02% | 10000 nM -1.27%

NS(=O)(=O)c1cc(-c2nnn[nH]2)c(NCc2cccs2)cc1Cl [azosemide]
inactive: 1 nM 2.38% | 8.33 nM -0.55% | 100 nM 3.16% | 833.33 nM 9.99% | 10000 nM -3.43%

Cc1cc(-c2nc(C(=O)Nc3cn(C4CCOCC4)nc3C(N)=O)co2)ccn1
inactive: 1 nM -2.34% | 8.33 nM -3.32% | 100 nM -0.57% | 833.33 nM -4.01% | 10000 nM -5.6%

CC(=O)NC[C@H]1CN(c2ccc(N3CCOCC3)c(F)c2)C(=O)O1 [linezolid]
inactive: 1 nM -5.81% | 8.33 nM 4.06% | 100 nM 2.87% | 833.33 nM -0.71% | 10000 nM 3.13%

C[C@]12CC[C@@H]3c4ccc(OS(=O)(=O)O)cc4CC[C@H]3[C@@H]1CCC2=O [estropipate]
inactive: 1 nM -1.99% | 8.33 nM 1.92% | 100 nM 0.66% | 833.33 nM 1.96% | 10000 nM -6.12%

CN1C2C=C(c3sccc3Br)CC1CC2 (stereo not given)
inactive: 8.33 nM -2.54% | 100 nM -0.99% | 833.33 nM -2.31% | 10000 nM 3.11%
active: 1 nM 24.2%

CC(C)CCNc1ncccc1C(=O)N1CCN(Cc2ccccc2)CC1
inactive: 1 nM 0.16% | 8.33 nM 0.21% | 100 nM 1.38% | 833.33 nM 0.33% | 10000 nM -0.35%

CNC(=C[N+](=O)[O-])NCCSCc1ccc(CN(C)C)o1 [ranitidine]
inactive: 1 nM 2.45% | 8.33 nM 2.26% | 100 nM 2.56% | 833.33 nM 0.8% | 10000 nM 1.08%

NC(=O)Nc1cc(-c2cccc(F)c2)sc1C(=O)N[C@H]1CCCNC1
inactive: 1 nM -2.18% | 8.33 nM 0.53% | 100 nM -2.2% | 833.33 nM -4.24% | 10000 nM -19.5%

CC(C)Oc1ccc(Cc2ccc(NC3=NCCN3)cc2)cc1
inactive: 1 nM 0.38% | 8.33 nM 0.26% | 100 nM 2.45% | 833.33 nM 0.98% | 10000 nM -0.97%

CCC[C@H](NC(=O)[C@@H]1[C@H]2CCC[C@H]2CN1C(=O)[C@@H](NC(=O)[C@@H](NC(=O)c1cnccn1)C1CCCCC1)C(C)(C)C)C(=O)C(=O)NC1CC1 [telaprevir]
inactive: 1 nM 0.02% | 8.33 nM -0.75% | 100 nM 0.71% | 833.33 nM 5.12% | 10000 nM -2.66%

CNC(=O)c1c(-c2ccc(F)cc2)oc2cc(N(CCO)S(C)(=O)=O)c(C3CC3)cc12 [nesbuvir]
inactive: 1 nM 0.34% | 8.33 nM 0.12% | 100 nM 0.33% | 833.33 nM -1.14% | 10000 nM -3.08%

Cc1cc2c(cc1CC(=O)c1sccc1S(=O)(=O)Nc1onc(C)c1Cl)OCO2 [sitaxentan]
inactive: 1 nM -0.88% | 8.33 nM -1.81% | 100 nM 0.75% | 833.33 nM 1.22% | 10000 nM 1.37%
